# Assay results taken from PubChem BioAssay (NCI).
# About 79,000 compounds went through this panel and 15% of them were active in at least one assay; those are over-represented in the sample as a whole. A number with no mark means an inactive call. Active and inactive are the calls of the source. No stated cut-off is given here; in the data, active means growth inhibition above about 70%; inactive means the rest.
# Columns and labels:
# [1] = NCI Yeast Anticancer Drug Screen. Data for the rad50 strain (AID 155);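 further: 0% = growth of vehicle-only cultures of the same strain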; settings: S. cerevisiae rad50 strain growth inhibition; at 50.0 µM; active compounds read high
# Summary of the method: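 Growth of the mutant yeast was measured after compound exposure and referenced to vehicle-treated cultures.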
# [2] = NCI Yeast Anticancer Drug Screen. Data for the mec2-1 strain (AID 157); settings: S. cerevisiae mec2-1 strain, at 50.0 µM, active compounds read high
# Summary of the method: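 Mutant yeast (mec2-1) grown with compound; growth inhibition relative to vehicle control reported.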
# [3] = NCI Yeast Anticancer Drug Screen. Data for the sgs1 mgt1 strain (AID 161);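 further: 0% = growth of cultures given vehicle only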; settings: S. cerevisiae sgs1 mgt1 strain, at 50.0 µM, active compounds read high
# Summary of the method: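 Compounds are added to genetically altered yeast, and growth is compared with cultures given vehicle alone to give percent inhibition.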
# [4] = NCI Yeast Anticancer Drug Screen. Data for the cln2 rad14 strain (AID 165);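 further: 0% = growth equal to vehicle treated cultures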; settings: S. cerevisiae cln2 rad14 strain, at 50.0 µM, active compounds read high
# Summary of the method: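 Readout is yeast growth inhibition versus vehicle-treated controls, using a strain with cln2 and rad14 alterations exposed to compound.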
# [5] = NCI Yeast Anticancer Drug Screen. Data for the bub3 strain (AID 167); settings: S. cerevisiae bub3 mutant strain, at 50.0 µM, active compounds read high
# Summary of the method: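 Whole-cell yeast assay. The mutant strain was incubated with compounds, and growth inhibition was determined by comparison with vehicle-treated cells.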
# [6] = NCI Yeast Anticancer Drug Screen. Data for the mlh1 rad18 strain (AID 175); settings: S. cerevisiae mlh1 rad18 strain growth inhibition; at 50.0 µM; active compounds read high
# Summary of the method: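 Genetically defined yeast (DNA repair-deficient) exposed to compounds; growth inhibition determined relative to vehicle.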
SMILES,growth inhibition [1] [%],growth inhibition [2] [%],growth inhibition [3] [%],growth inhibition [4] [%],growth inhibition [5] [%],growth inhibition [6]
O=C(O)CNCc1ccc(F)cc1,-1.85,-10,-14.7,-74.4,13.2,-5.9%
O=C(Nc1nc(C23CC4CC(CC(C4)C2)C3)cs1)c1c(O)c2ccccc2[nH]c1=O,-29.2,-23.9,-8.75,8.95,-6.45,-22.5%
COc1ccccc1-c1nc2ccccc2c(=O)[nH]1,12.8,-25.9,-14.1,8.5,6.4,2.25%
C[C@]12C(=O)C=CCC1=CC[C@@H]1[C@@H]2[C@H]2CC3(O)C(=O)O[C@@]4(C)[C@H]5C[C@@]6(C)[C@@H]7[C@@]2(O)[C@]1(OC[C@H]6C(=O)O5)O[C@]734 (stereo partly specified),9.6,16.3,-9.3,1,-22.4,-55%
CC(C)(CN1CCCCC1)C(=O)/C=C/c1ccc(Br)cc1,66.9,22.8,59.6,41.4,47.8,55.6%
O=C1C(O)=C(c2ccccc2)C(=O)N1c1ccccc1,-25.2,-9.05,-11.7,-62.5,6.65,9.5%
CC(=O)N=c1ccc2nc(N)nn(O)c-2c1,9.5,0.05,-10.4,-4.95,-33.6,-26.6%
O=c1[nH]c(=O)n(CCCCOc2ccccc2)cc1-c1ccccc1,3.75,10.2,19.6,0.7,12.1,5.9%
Nc1ccccc1SC1CCCCC1O (stereo unspecified),-4.9,2.2,-5.3,-8.2,3.75,-7.15%
O=C(O)COc1ccc(C(=O)/C(SS/C(C(=O)c2ccc(OCC(=O)O)c(Cl)c2Cl)=C2\C=C(c3ccc(F)cc3)SS2)=C2/C=C(c3ccc(F)cc3)SS2)c(Cl)c1Cl,-35,-28.4,-14.2,1.8,-22.3,83.7% (active)
CC1CCCc2c(CC3CC(=O)NC(=O)C3)nc(N)nc21 (stereo unspecified),6.75,5.25,-18.8,-7.85,-4.7,-23.4%
CCCCCCCCCCCCCCCCCCCCCCCCCCCC,-8.5,-10.1,-16,-21.2,-4.55,-22.9%
OC1CNc2c(ccc3ccccc23)C1 (stereo unspecified),10.7,-26.4,-13.4,-17,-38,-6.25%
O=C1c2ccccc2CC12Cc1ccccc1C2,2.05,-17.4,-3.85,-15.3,-29.7,0.15%
CCOC(=O)CN(c1scc(-c2ccccc2)c1C(=O)OCC)S(=O)(=O)c1ccc(C)cc1,-15.7,-28.6,0.05,-57.6,-2.7,0.85%
O=C(O)CCC(NC(=O)CCC(NC(=O)OCc1ccccc1)C(=O)OCc1ccccc1)C(=O)OCc1ccccc1 (stereo unspecified),-13.1,-31.5,-10.6,9.2,5.4,-10.8%
CN(C)C1CS(=O)(=O)OC2=C1CCSc1ccccc12 (stereo unspecified),5.1,12.1,11.4,-84.7,-5.65,7.6%
NC(=O)c1[nH]cnc1N,12.6,24.9,10.4,4,23.9,-58.5%
COC(=O)NC1CCCCC1,-2.5,-13.8,-4.6,20.6,-8.2,-6.35%
O=C(CCl)Oc1cccc2cccnc12,-8.75,9,-1.35,-12.2,-2.45,-2.75%
COC(=O)c1ccc(S(=O)(=O)O)cc1[N+](=O)[O-],3.05,11.9,2.5,-11.2,11.8,24.4%

SMILES,growth inhibition [1] [%],growth inhibition [2] [%],growth inhibition [3] [%],growth inhibition [4] [%],growth inhibition [5] [%],growth inhibition [6]
C=CCOC(=O)C1CC=CCC1C(=O)OCC=C (stereo unspecified),-17.6,-26.9,-17.9,-15.2,-3.95,-9.8%
CCN(CC)CC(C)(C)C=O,26.9,-19.8,20.8,4.3,-7.55,15.1%
CC[N+](C)(CC)Cc1ccc([NH-])c([NH-])c1.[Cl][Pt+2][Cl],35.1,27.4,36,37.2,-13.7,28.4%
O=C1C=C(N2CCCC2)c2ccccc21,15.4,-9.25,3.85,-18.9,-27.6,12.8%
CCOC(=O)C1=C(C)N(c2ccccc2)C2=C(C(=O)N(c3ccccc3)C2c2ccccc2)C1c1ccccc1 (stereo unspecified),9.9,-13.8,9.25,15,-21.7,7.2%
CC(=O)c1ccc2ccc3ccccc3c2c1,15.2,-0.6,18.6,-31.1,1.15,11.8%
O=[N+]([O-])c1cc(Br)ccc1N1CCCCC1,-3.15,-3.55,2.25,-18.1,17.9,-20.8%
COc1ccc(-c2nc(N3CCCC3)no2)cc1,-0.85,-4.65,32.1,3.85,31.1,-20.9%
Cc1ccccc1C(=O)c1cc(O)ccc1O,-11.2,-10.1,-1.25,-8,-16.3,-5.2%
COc1ccc(C(=O)Oc2ccc(C)c(CC(Cl)(Cl)Cl)c2)cc1,-6.1,-9.5,6.75,-12.3,-6.35,-14.4%
COC(=O)C1=COC(OC2OC(CO)C(O)C(O)C2O)C2C(C)CC(=O)C12 (stereo unspecified),-39.2,-39,-22.4,20.6,-29.9,-20.4%
CO[C@@]12CC(=O)/C(=C(O)\C=C\c3ccccc3)C(=O)[C@]1(OC)Cc1ccccc1O2,35.1,31.9,33.6,18.6,34.2,24.6%
O=[N+]([O-])c1ccc(N=Nc2c(S(=O)(=O)O)cc3cc(S(=O)(=O)O)ccc3c2O)c([N+](=O)[O-])c1,24.3,0.9,30.9,31.3,32.1,20.2%
O=C(NCCCl)NCC1CCCCO1 (stereo unspecified),-2.8,7,0.2,-76.3,-3.9,-12%
Cc1cc(N(CCCOS(C)(=O)=O)CCCOS(C)(=O)=O)ccc1C=Nc1cc(Cl)c(O)c(Cl)c1,31.7,21.4,62.8,8.65,34.7,54.5%
CCOC(=O)C1(c2ccccc2)CCNC(=O)CC1 (stereo unspecified),7.65,8.2,16.2,-14.1,13.5,8.6%
COc1cccc2c(C(=O)O)cc(-c3ccc(Cl)cc3)nc12,7.85,0.75,19.1,15.2,6.9,15.9%
CN1C(=O)C(Cc2cnc[nH]2)NC1=S (stereo unspecified),11.5,25.1,22.6,-7.5,10.7,1.1%
Nc1nc(-c2ccccc2)c(N=Nc2cccc(Cl)c2)s1,-10.7,-4,-11.4,-48,-2,-10.8%
COc1ccc(C(NC(N)=O)c2cc3c(cc2OC(C)=O)OCO3)c(OC)c1 (stereo unspecified),10.8,4.65,-2.45,22.4,-3.25,16.3%
